This note sets out measurements from PubChem BioAssay (EPA / NIEHS).

Assay [1] deals with Glucocorticoid receptor (Homo sapiens) (UniProt P04150). As to the kind of experiment: ATG_GR_TRANS: Attagene TRANS-FACTORIAL HepG2 Assay for human Glucocorticoid Receptor (GR) (AID 2282978).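 Note: activators score as hits since higher reporter transcript over DMSO is fitted.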 The settings on record: HepG2 Attagene TRANS GR reporter, mRNA transcription. Put shortly: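 HepG2 cells transiently transfected with GAL4-UAS reporter units and exogenous GR-Gal4 chimera, dosed 24 h. Reporter mRNA by RT-PCR, FAM labeling, HpaI digest and capillary electrophoresis; gain-of-signal fit versus DMSO.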
Chain of Glucocorticoid receptor (Homo sapiens) (P04150 whole entry, looked up, the tested form may be a part): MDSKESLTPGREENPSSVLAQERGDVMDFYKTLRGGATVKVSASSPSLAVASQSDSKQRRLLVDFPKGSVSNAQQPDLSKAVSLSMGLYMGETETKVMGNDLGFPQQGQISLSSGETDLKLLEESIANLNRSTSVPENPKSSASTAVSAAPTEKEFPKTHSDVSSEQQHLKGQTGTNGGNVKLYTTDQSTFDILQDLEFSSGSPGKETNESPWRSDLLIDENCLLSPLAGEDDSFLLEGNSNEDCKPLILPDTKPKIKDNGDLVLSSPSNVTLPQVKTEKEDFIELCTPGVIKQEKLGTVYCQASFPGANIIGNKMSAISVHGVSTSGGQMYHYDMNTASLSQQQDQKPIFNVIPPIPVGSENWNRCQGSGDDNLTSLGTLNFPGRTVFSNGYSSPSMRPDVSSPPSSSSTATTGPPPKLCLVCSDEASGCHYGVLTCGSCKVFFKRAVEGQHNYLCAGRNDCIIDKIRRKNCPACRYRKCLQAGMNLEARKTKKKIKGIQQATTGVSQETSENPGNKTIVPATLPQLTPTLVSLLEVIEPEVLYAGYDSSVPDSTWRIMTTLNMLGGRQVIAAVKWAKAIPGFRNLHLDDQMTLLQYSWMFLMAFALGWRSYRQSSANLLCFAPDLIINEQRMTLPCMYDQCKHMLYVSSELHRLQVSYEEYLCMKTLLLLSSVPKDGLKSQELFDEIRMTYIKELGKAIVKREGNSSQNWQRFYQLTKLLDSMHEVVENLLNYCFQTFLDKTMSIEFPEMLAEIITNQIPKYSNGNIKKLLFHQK

Assay [2] deals with Oxysterols receptor LXR-beta (Homo sapiens) (UniProt P55055). As to the kind of experiment: ATG_LXRb_TRANS: Attagene TRANS-FACTORIAL HepG2 Assay for human Liver X Receptor beta (LXRb) (AID 2282981). The settings on record: HepG2 Attagene TRANS GAL4-LXRb reporter, mRNA. Summed up: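 In this TRANS format, exogenous chimeric NR-Gal4 protein activity, not endogenous factors, drives reporter expression in transfected human HepG2 cells. Exposure lasted 24 h; reporter mRNA was read by fluorescent capillary electrophoresis.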
Chain of Oxysterols receptor LXR-beta (Homo sapiens) (P55055 whole entry, looked up, the tested form may be a part): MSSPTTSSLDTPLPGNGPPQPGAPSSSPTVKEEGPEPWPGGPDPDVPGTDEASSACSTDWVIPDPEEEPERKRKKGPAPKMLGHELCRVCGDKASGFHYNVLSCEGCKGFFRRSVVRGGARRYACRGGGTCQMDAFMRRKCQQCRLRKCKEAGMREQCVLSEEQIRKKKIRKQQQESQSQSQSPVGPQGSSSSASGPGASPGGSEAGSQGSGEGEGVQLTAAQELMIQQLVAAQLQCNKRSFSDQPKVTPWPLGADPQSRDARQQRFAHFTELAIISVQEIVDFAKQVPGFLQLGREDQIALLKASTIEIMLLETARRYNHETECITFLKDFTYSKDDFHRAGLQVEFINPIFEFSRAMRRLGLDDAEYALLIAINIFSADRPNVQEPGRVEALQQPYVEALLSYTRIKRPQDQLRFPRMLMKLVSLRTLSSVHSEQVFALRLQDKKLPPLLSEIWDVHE

For assay [3], the target named is Hepatocyte nuclear factor 4-alpha (Homo sapiens) (UniProt P41235). As to the kind of experiment: ATG_HNF4a_TRANS: Attagene TRANS-FACTORIAL HepG2 Assay for human Hepatocyte Nuclear Factor 4 alpha (HNF4a) (AID 2282982). The settings on record: HepG2 HNF4a transactivation reporter, mRNA readout. Put shortly:
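Cells used were human HepG2, transiently carrying GAL4-UAS reporter units read out against exogenous NR-GAL4 chimeras. Reporter transcript levels after 24 h dosing were quantified by fluorescent RT-PCR and capillary electrophoresis.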

Assay [4] can be described thus: ATG_M_06_TRANS: Attagene TRANS-FACTORIAL HepG2 Assay for M06 Transcription Factor (Internal Marker) (AID 2282983). The note with it: HepG2 Attagene TRANS M06 internal marker reporter. Put shortly:
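After a 24 h chemical treatment of transfected HepG2, RNA underwent DNase I treatment, reverse transcription and reporter-specific PCR; labelled, HpaI-digested products were sized by capillary electrophoresis. Signal increase relative to DMSO defined activity.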

The nature of assay [5]: ATG_M_32_TRANS: Attagene TRANS-FACTORIAL HepG2 Assay for M32 Transcription Factor (Internal Marker) (AID 2282984).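 Note: transcript level of a background control reporter unit measured by RT-PCR and capillary electrophoresis.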 The settings on record: HepG2 Attagene TRANS M32 internal marker reporter. Summed up: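 Human hepatoma HepG2, transient MRTU transfection, 24 h treatment. RNA → RT-PCR → fluorescent primer extension → HpaI digest (2 h, 37 C) → CE. Positive-direction fit vs DMSO.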

Assay [6] has as its target Nuclear receptor subfamily 4 group A member 2 (Homo sapiens) (UniProt P43354). As to the kind of experiment: ATG_NURR1_TRANS: Attagene TRANS-FACTORIAL HepG2 Assay for human Nuclear Receptor Related Protein 1 (NURR1) (AID 2282985). The settings on record: HepG2 Attagene TRANS reporter, mRNA readout. Summed up: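 After 24 h chemical dosing, total RNA from transiently transfected HepG2 cells was reverse-transcribed and reporter cDNA PCR-amplified, FAM-labelled and analysed by capillary electrophoresis. Activity fitted in positive direction, DMSO as negative control.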

For assay [7], the target named is Transcriptional activator Myb (Homo sapiens) (UniProt P10242). In words: ATG_Myb_CIS: Attagene CIS-FACTORIAL HepG2 Assay for human Myeloblastosis (Myb) Proto-Oncogene Transcription Factor (AID 2282986; active = hit-call score of the fitted dose curve at least 0.9, where 1 is the maximum; inactive = score below 0.9). The settings on record: HepG2 Attagene CIS-FACTORIAL Myb reporter transcription; actives raise or lower the signal. Summed up:
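Transiently transfected HepG2 cells carrying a multiplexed cis-promoter reporter set report endogenous Myb activity after 24 h compound exposure. Reporter mRNA is read by RT-PCR with capillary electrophoresis of fluorescent products, fitted bidirectionally against DMSO.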

For assay [8], the target named is Oxysterols receptor LXR-alpha (Homo sapiens) (UniProt Q13133). In words: ATG_LXRa_TRANS: Attagene TRANS-FACTORIAL HepG2 Assay for human Liver X Receptor alpha (LXRa) (AID 2282980). The settings on record: HepG2 Attagene TRANS reporter, LXRa transactivation. Put shortly: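 Read-out: reporter transcript levels by RT-PCR plus capillary electrophoresis, fluorescence intensity. Transiently transfected HepG2, exogenous NR-GAL4 chimera, GAL4-UAS reporters; 24 h compound exposure. Activity = increase over DMSO negative control.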
Chain of Oxysterols receptor LXR-alpha (Homo sapiens) (Q13133 whole entry, looked up, the tested form may be a part): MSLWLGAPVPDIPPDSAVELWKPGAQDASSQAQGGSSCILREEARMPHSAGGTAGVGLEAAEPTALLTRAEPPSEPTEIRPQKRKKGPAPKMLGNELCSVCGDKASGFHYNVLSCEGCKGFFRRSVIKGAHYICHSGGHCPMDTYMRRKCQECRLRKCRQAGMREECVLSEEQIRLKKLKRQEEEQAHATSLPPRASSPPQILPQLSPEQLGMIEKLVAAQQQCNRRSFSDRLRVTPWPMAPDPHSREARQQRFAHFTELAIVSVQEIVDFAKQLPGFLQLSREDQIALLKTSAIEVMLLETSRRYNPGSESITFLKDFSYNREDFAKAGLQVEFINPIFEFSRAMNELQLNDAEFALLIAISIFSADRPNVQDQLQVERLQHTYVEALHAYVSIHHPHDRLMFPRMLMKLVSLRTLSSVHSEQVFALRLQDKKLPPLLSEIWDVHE

Assay [9] concerns the target Bile acid receptor (Homo sapiens) (UniProt Q96RI1). In words: ATG_FXR_TRANS: Attagene TRANS-FACTORIAL HepG2 Assay for Farnesoid X Receptor (FXR) (AID 2282979).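 Note: hits raise reporter mRNA above DMSO so AC50 marks FXR activation.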 The settings on record: HepG2 Attagene TRANS FXR-GAL4 reporter transcription. Put shortly:
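Read-out: fluorescent reporter transcripts quantified by capillary electrophoresis after RT-PCR of total RNA. Source cells were HepG2 transiently carrying chimeric NR-GAL4 plus GAL4-UAS reporter units, dosed 24 h. Activity fitted upward relative to DMSO baseline.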

Results filed as inconclusive are left out. Calls of active or inactive are those of the source. Rule for the calls, unless noted: active = hit-call score of the fitted dose curve at least 0.9, where 1 is the maximum; inconclusive = response in the unintended direction; inactive = score below 0.9.

Chain of Hepatocyte nuclear factor 4-alpha (Homo sapiens) (P41235 whole entry, looked up, the tested form may be a part): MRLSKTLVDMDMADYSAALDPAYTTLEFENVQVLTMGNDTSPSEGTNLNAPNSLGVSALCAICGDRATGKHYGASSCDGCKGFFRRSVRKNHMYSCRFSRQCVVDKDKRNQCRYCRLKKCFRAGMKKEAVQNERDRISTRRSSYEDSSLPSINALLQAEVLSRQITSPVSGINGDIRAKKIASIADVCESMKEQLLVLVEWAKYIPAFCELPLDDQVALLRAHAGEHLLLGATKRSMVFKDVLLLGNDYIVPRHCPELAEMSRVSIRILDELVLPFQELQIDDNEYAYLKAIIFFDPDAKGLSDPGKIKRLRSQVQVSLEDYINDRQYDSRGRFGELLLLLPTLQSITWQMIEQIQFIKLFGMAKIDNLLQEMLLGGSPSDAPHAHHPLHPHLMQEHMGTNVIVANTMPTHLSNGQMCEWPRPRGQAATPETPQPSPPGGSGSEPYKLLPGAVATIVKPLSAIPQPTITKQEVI
Chain of Bile acid receptor (Homo sapiens) (Q96RI1 whole entry, looked up, the tested form may be a part): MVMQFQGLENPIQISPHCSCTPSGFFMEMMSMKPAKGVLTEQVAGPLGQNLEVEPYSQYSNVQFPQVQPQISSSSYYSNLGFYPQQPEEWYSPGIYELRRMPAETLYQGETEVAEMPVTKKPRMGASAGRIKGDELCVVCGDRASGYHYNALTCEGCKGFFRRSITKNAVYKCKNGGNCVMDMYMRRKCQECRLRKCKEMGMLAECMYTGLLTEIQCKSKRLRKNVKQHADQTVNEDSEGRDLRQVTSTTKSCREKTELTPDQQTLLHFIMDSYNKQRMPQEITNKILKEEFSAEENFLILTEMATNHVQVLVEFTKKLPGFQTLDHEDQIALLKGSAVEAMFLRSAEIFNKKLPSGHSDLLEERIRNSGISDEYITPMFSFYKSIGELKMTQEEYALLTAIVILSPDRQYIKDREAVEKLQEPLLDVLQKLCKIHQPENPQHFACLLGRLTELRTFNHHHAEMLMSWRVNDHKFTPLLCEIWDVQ
Chain of Nuclear receptor subfamily 4 group A member 2 (Homo sapiens) (P43354 whole entry, looked up): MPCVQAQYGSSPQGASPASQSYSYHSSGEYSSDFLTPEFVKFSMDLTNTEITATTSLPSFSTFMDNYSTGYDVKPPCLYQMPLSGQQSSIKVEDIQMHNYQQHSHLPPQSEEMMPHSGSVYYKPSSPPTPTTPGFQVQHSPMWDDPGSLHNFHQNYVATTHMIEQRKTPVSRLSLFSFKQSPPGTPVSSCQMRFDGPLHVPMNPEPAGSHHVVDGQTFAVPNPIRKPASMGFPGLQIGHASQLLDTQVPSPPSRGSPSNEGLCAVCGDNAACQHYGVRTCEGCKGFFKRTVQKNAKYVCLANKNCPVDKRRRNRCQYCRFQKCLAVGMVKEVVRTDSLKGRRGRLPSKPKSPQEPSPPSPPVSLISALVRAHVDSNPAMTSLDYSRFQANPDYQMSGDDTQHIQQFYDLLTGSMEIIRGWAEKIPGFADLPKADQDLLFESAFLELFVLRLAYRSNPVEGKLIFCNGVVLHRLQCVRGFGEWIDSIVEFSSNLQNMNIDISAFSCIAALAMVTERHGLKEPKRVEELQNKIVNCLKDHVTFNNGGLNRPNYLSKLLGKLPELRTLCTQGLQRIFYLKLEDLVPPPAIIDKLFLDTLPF
Chain of Transcriptional activator Myb (Homo sapiens) (P10242 whole entry, looked up): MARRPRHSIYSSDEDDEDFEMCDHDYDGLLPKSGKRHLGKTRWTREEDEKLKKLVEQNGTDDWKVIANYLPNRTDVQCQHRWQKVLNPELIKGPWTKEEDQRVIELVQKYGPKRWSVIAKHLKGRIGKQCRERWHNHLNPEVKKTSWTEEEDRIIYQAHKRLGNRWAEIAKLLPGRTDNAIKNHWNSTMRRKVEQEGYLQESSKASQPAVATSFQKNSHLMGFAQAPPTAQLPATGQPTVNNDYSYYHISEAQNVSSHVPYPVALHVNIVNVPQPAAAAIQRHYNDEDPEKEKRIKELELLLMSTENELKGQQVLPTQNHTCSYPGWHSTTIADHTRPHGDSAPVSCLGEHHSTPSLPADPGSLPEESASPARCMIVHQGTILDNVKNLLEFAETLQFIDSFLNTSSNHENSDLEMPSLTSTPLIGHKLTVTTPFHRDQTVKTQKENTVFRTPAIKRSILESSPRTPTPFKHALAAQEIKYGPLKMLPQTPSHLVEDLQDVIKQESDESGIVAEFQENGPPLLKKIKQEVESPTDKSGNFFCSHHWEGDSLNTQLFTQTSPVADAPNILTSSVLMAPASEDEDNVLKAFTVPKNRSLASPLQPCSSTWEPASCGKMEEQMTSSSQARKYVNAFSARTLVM

As for `O=C(O)CCCC(=O)O`, the result in assay [1], in assay [2], in assay [3], in assay [4], in assay [5] and in assay [6] was inactive. Further, the outcome in assay [7] was inactive.
As to `O=C1c2ccccc2C(=O)c2cc(S(=O)(=O)O)ccc21`, the molecule was classed as inactive in assay [1], in assay [8], in [2], in assay [5] and in assay [7].
`CCOC(=O)CC(=O)c1ccccc1`: the outcome in assay [1], in assay [2] and in [7] was inactive.
On to `O=C(Cl)c1ccc(C(=O)Cl)cc1`, for which the result in [1], in [8], in assay [5], in [6] and in assay [7] was inactive.
Broadly, the AC50 is the concentration at which the activity in the assay is half-maximal. As for `c1ccc(Nc2cccc3ccccc23)cc1`, the outcome in [1], in [2], in [4], in [5] and in assay [6] was inactive. Also, the AC50 in assay [7] was 33.4 µM (active).
On to `CCCC(CC)c1ccccc1` (stereo not given), for which the outcome in [1], in [8] and in [7] was inactive.
As to `C=CCOC(=O)c1ccc(C(=O)OCC=C)c(C(=O)OCC=C)c1`, the call in [1], in assay [8], in assay [4] and in assay [7] was inactive.
With `Cc1c(C(=O)c2c[nH]n(C)c2=O)ccc(S(C)(=O)=O)c1C1=NOCC1`, the result in assay [1], in assay [2], in assay [3], in [4], in assay [5] and in [6] was inactive. For the same molecule, the molecule was classed as inactive in [7].
Regarding `Oc1ccc(-c2ccccc2)c(Cl)c1`, the result in assay [1], in assay [8], in assay [2], in assay [5] and in assay [7] was inactive.
As to `C=CCNCC=C`, the outcome in [1], in [8], in assay [5], in [6] and in [7] was inactive.
Consider `C=CCCCCCCCCO`, for which the molecule was called inactive in [1], in assay [3], in [4], in assay [5], in assay [6] and in assay [7].
Turning to `CC(=O)OC(C)c1ccccc1` (stereo not given), the molecule was classed as inactive in [1], in [2], in [3], in assay [4], in assay [5] and in [6]. Besides, the result in assay [7] was inactive.
For the molecule `CCCCCCC=O`, the outcome in assay [1], in assay [2], in [5], in [6] and in assay [7] was inactive.
As for `CCCCOC(=O)CCC(C)=O`, the outcome in assay [1], in assay [8], in assay [3], in assay [5], in [6] and in [7] was inactive.
Consider `CC(C)(C)N`, for which the outcome in assay [1], in assay [2], in [3], in assay [4], in assay [6] and in [7] was inactive.
As to `Oc1ccccc1Cc1ccccc1O`, the outcome in assay [1], in [8], in assay [4], in assay [5] and in assay [7] was inactive.
Regarding `CC(C)CO`, the result in assay [1], in assay [2], in [4], in assay [5] and in [7] was inactive.
In the case of `CC(=O)OCc1ccccc1`, the molecule was classed as inactive in assay [1], in [2], in assay [3], in assay [4], in assay [5] and in [7].
For the molecule `O=C(C=Cc1ccccc1)OCCc1ccccc1`, the outcome in assay [1], in assay [8], in [5], in assay [6] and in assay [7] was inactive.
Regarding `CC(C)=CCCC(C)=CC#N`, the molecule was called inactive in assay [1], in assay [8], in [4], in assay [5], in assay [6] and in assay [7].
Take `Cc1cc(=O)[nH]c(=O)[nH]1`: the molecule was called inactive in assay [1], in assay [8], in [4], in assay [5] and in [7].
For the molecule `CCCSSCCC`, the molecule was classed as inactive in assay [1], in assay [3], in [4], in [5], in assay [6] and in assay [7].
Consider `C=CC(=O)OCCCCCCCCCC`, for which the call in [1], in assay [8], in assay [5], in [6] and in assay [7] was inactive.
In the case of `CCCCOCCOCCOC(C)=O`, the result in assay [1], in assay [2], in [5] and in [7] was inactive.
As to `CC(=O)OCC=C(C)C`, the molecule was classed as inactive in assay [1], in assay [8], in assay [3], in assay [4], in assay [5] and in assay [7].
In the case of `CC(C)C(=O)OCCc1ccccc1`, the call in assay [9], in [8], in assay [2], in assay [4], in assay [5] and in assay [6] was inactive. For the same molecule, the molecule was classed as inactive in assay [7].
For `O=C(Oc1ccccc1)c1ccccc1C(=O)Oc1ccccc1`, the result in [1], in assay [5] and in assay [7] was inactive.
For the molecule `Cc1ccc([N+](=O)[O-])cc1N`, the molecule was called inactive in [9], in [2], in assay [3], in assay [4], in assay [5] and in [7].
With `N#Cc1ccc(C(c2ccc(C#N)cc2)n2cncn2)cc1`, the molecule was classed as inactive in assay [1], in assay [5] and in assay [7].
`CCCCCC(=O)OCC`: the molecule was classed as inactive in assay [9], in [8] and in assay [7].
As to `Cc1c(Cl)cccc1Cl`, the molecule was called inactive in [1], in [4] and in assay [7].
On to `CO[Si](CCCS)(OC)OC`, for which the result in assay [1], in [3], in [5], in assay [6] and in assay [7] was inactive.
As to `CC1=C(O)C(=O)C(C)O1` (stereo not given), the outcome in [9], in assay [2], in assay [4], in assay [5], in [6] and in assay [7] was inactive.
In the case of `CCCCCCCCCCCCCc1ccccc1`, the outcome in assay [9], in [2], in assay [3], in assay [4], in assay [5] and in [7] was inactive.
